The values that follow come from PubChem BioAssay (NCATS).

“And” between values parts separate entries of the source, which are not always exact repeats. Equal values may be shown once. Records with an inconclusive call do not appear. Values without a mark were called inactive. The source made the active and inactive calls. Calls follow the shape of the dose curve; as a rule, active = well fitted curve in the direction sought with a large enough effect; inconclusive = small, poorly fitted or top-dose-only effect, or another doubt; inactive = no such curve, though single readings can be large; an effect the other way counts as inactive or inconclusive.

The target of assay [1] is Cellular tumor antigen p53 (Homo sapiens) (UniProt P04637). Kind of assay: Primary qHTS for small molecule compounds that upregulate eGFP-tagged delta133p53alpha (in N-terminal) cells. (AID 2060322). Also: nearly all actives have a fitted effect of over 75% in size. Also: potency is read from the fitted curve at half-maximal effect.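 As to activation: cells pre-induced with doxycycline then dosed without doxycycline; series mostly up to about 56 µM; 0% = DMSO vehicle and 100% = reference activator.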 Particulars: NCI-H358 eGFP-delta133p53alpha fluorescence, 24 h; activation: active compounds read high. The gist of the method: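 NCI-H358 cells pre-induced 24 h with 10 ng/ml doxycycline for eGFP-delta133p53alpha, plated dox-free and exposed 24 h at 37C to titrated compounds. Fixed, Hoechst-stained; gated GFP peak intensity by laser scanning cytometry, normalized to DMSO (0%) and 57.5 uM 5-azacytidine (100%).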
Sequence of Cellular tumor antigen p53 (Homo sapiens) (P04637 whole entry, looked up): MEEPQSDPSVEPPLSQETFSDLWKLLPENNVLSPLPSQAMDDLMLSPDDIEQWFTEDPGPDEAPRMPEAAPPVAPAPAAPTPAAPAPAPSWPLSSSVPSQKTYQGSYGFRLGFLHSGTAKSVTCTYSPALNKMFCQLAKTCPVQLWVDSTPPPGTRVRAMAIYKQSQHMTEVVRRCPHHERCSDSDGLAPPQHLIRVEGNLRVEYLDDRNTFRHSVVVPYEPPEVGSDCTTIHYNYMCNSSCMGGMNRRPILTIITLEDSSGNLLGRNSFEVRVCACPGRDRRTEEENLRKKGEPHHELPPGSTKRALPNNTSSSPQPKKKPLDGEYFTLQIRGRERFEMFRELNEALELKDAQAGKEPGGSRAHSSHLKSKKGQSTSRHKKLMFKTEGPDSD

For assay [2], the target named is Aldehyde dehydrogenase, mitochondrial (Homo sapiens) (UniProt P05091). Kind of assay: qHTS for Inhibitors of the Aldehyde Dehydrogenase Family (ALDH2) Primary screen (AID 2061308).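 Also: plate controls were vehicle for no effect and reference inhibitor for full effect; nearly all actives have a fitted effect of over 55% in size.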 A general note: Quantitative high-throughput screening tests each substance at several concentrations.
Assay [3] concerns the target Retinaldehyde dehydrogenase 3 (Homo sapiens) (UniProt P47895). As to the kind of experiment: qHTS for Inhibitors of the Aldehyde Dehydrogenase Family (ALDH1A3) Primary screen (AID 2061315).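 Also: plate controls were DMSO vehicle for no effect and reference inhibitor for full effect.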

Take `COC(=O)[C@]12C(=O)C(C)=C(O)[C@@]1(C)C(C)=CC1[C@@]34CC[C@@H](OC(C)=O)C(C)(C)C3[C@H](C[C@]12C)OC4=O` (some centres undefined): the activation in assay [1] was 2.29%. The Potency entry in assay [2] and in assay [3] was “inactive” in each case.

As to `CC(=O)O[C@@H]1CC2C(C)(C)C(=O)C=C[C@]2(C)C2CC[C@]3(C)C(=CC(=O)[C@@H]3c3ccoc3)[C@@]21C` (some centres undefined), the activation in assay [1] is 1.53%. For the same compound, the Potency entry in assay [2] and in assay [3] was “inactive” throughout.

For the compound `CC(=O)OCC1OC(OC2COC(OC3COC(OC4C(OC5C(CO)OC(OC6CCC7(C)C(CCC8(C)C7CC=C7C9CC(C)(C)CCC9(C(=O)OC9OC(CO)C(O)C(O)C9OC9OCC(OC%10OCC(O)(CO)C%10O)C(O)C9O)C(O)CC78C)C6(C)C)C(O)C5O)OCC(O)C4O)C(O)C3O)C(O)C2O)C(OC(=O)/C=C/c2ccccc2)C(O)C1OC(C)=O` (centres undefined), the activation in assay [1] was 11.5%. In addition, the activity change, negative = inhibition was 6.5% [at 11.2 µM] in assay [2] and -8.22% [at 11.2 µM] in assay [3].

Turning to `C[C@@H]1O[C@@H](O[C@H]2[C@H](O)[C@@H](O)[C@H](OC[C@H]3O[C@@H](OC(=O)[C@]45CCC(C)(C)C[C@H]4C4=CCC6[C@@]7(C)C[C@@H](O)[C@H](O)[C@@](C)(CO)C7[C@H](O)C[C@@]6(C)[C@]4(C)CC5)[C@H](O)[C@@H](O)[C@@H]3O)O[C@@H]2CO)[C@H](O)[C@H](O)[C@H]1O` (some centres undefined), in assay [1], the activation was 16%. In addition, the Potency entry in assay [2] and in assay [3] was “inactive” each time.

Take `COc1cc(O)cc(C)c1C(=O)O[C@@H]1[C@H](O)[C@@H](CO)O[C@H]1n1ccc(=O)[nH]c1=O`: the activation in assay [1] is 11.5%. In addition, the Potency result in assay [2] and in assay [3] was “inactive” throughout.

Turning to `C/C=C(/C=C(C)/C=C/C=C/C=C(\C)C(=O)C12OC1C(O)(CCO)NC2=O)C(=O)OC` (centres undefined), the activation in assay [1] is -13.7%. Also, the Potency result in assay [2] and in assay [3] was “inactive” each time.

As to `O=C(CCCN1CC=C(n2c(=O)[nH]c3ccccc32)CC1)c1ccc(F)cc1`, in assay [1], the activation was 17.5% and 4.33%. In addition, the Potency entry in assay [2] and in assay [3] was “inactive” each time.

For `CC(C)=CCC/C(C)=C/CC/C(C)=C/COC1OC(COC2OCC(OC3OCC(O)C(O)C3O)C(O)C2O)C(O)C(OC2OC(C)C(OC3OC(C)C(OC4OCC(OC5OC(C)C(O)C(O)C5O)C(O)C4O)C(O)C3O)C(O)C2O)C1O` (centres undefined), the activation in assay [1] is 4.58%. Besides, the activity change, negative = inhibition is 7.18% [at 11.2 µM] in assay [2] and -4.87% [at 11.2 µM] in assay [3].

As to `N#Cc1cccc(-c2nc(-c3cccnc3)no2)c1`, the activation in assay [1] is -3.34%. Moreover, the Potency entry in assay [2] and in assay [3] was “inactive” in each case.

On to `CC(=O)OC1C(OC(=O)c2ccccc2)C2C(=C(C)CCC2(C)C)C23CCC(C)(C2)C(=O)CC13` (centres undefined), for which the activation in assay [1] is -13%. Besides, the Potency entry in assay [2] and in assay [3] was “inactive” in each case.

Take `CC1(C)CC[C@]23CO[C@@]4(CCC5[C@@]6(C)CC[C@H](O[C@@H]7OC[C@H](O[C@@H]8O[C@H](CO)[C@@H](O)[C@H](O)[C@H]8O[C@@H]8OC[C@@H](O)[C@H](O)[C@H]8O)[C@H](O)[C@H]7O)[C@@](C)(CO)C6CC[C@@]5(C)[C@]4(C)CC2=O)[C@@H]3C1` (some centres undefined): the activation in assay [1] was 18.3%. Moreover, the Potency result in assay [2] and in assay [3] was “inactive” throughout.

`C[C@@H]1O[C@@H](O[C@H]2[C@H](OC(=O)C34CCC5(C)C(=CCC6C7(C)CC(O)C(O[C@@H]8O[C@H](C(=O)O)[C@@H](O)[C@H](O)[C@H]8O)C(C)(C(=O)O)C7CCC65C)C3CC(C)(C)CC4O)O[C@H](C)[C@@H](O)[C@@H]2O)[C@H](O)[C@@H](O[C@@H]2OC[C@](O)(CO)[C@H]2O[C@@H]2O[C@H](CO)[C@@H](O)[C@H](O)[C@H]2O)[C@H]1O` (some centres undefined): the activation in assay [1] was 8.4%. The results for the activity change, negative = inhibition in assay [2] and in assay [3] were 0.837% [at 11.2 µM] and 5.31% [at 11.2 µM], respectively.

Take `CC(=C\C(C)O)/C=C(\C)C(=O)CC1CC(CC(N)=O)CC(=O)O1` (centres undefined): the activation in assay [1] was -16.8%. Also, the Potency entry in assay [2] and in assay [3] was “inactive” each time.

Take `O=c1ccn(C2OC(CO)C(O)C2O)c(=O)[nH]1` (centres undefined): in assay [1], the activation was 17.6%. Also, the Potency result in assay [2] and in assay [3] was “inactive” each time.

Turning to `O=C(CCO[C@@H]1O[C@H](CO)[C@@H](O)[C@H](O)[C@H]1O)c1ccc(O)cc1`, the activation in assay [1] is -6.87%. The Potency result in assay [2] and in assay [3] was “inactive” each time.

`CC1CCC2(NC1)OC1C(=O)C3C4CCC5CC(O[C@@H]6O[C@H](CO)[C@@H](O)[C@H](O)[C@H]6O[C@@H]6O[C@@H](C)[C@H](O)[C@@H](O)[C@H]6O)CCC5(C)C4CCC3(C)C1C2C` (some centres undefined): the activation in assay [1] was 10.7%. The Potency result in assay [2] and in assay [3] was “inactive” in each case.

As to `CC1(C)CC[C@]2(C(=O)O[C@@H]3O[C@H](CO)[C@@H](O)[C@H](O)[C@H]3O)CC[C@]3(C)C(=CCC4[C@@]5(C)CC[C@H](OC6OC(C(=O)O)C(OC7OC(CO)C(O)C(O)C7O)C(O)C6O)C(C)(C)C5CC[C@]43C)C2C1` (some centres undefined), the activation in assay [1] was -16.8%. Besides, the Potency result in assay [2] and in assay [3] was “inactive” throughout.

Consider `NC(=O)NCCCC(NC(=O)Cc1ccccc1)C(=O)O` (centres undefined), for which, in assay [1], the activation was -1.79%. The Potency result in assay [2] and in assay [3] was “inactive” throughout.

Turning to `COC1=CC(=O)O/C1=C(/OC)[C@@H]1O[C@H]1c1ccccc1`, in assay [1], the activation was -3.05%. The Potency entry in assay [2] and in assay [3] was “inactive” in each case.

For the compound `COc1cn(-c2ccc(-n3cccn3)cc2F)nc(-c2ccnn2-c2ccccc2)c1=O`, the activation in assay [1] is 0%. Moreover, the Potency entry in assay [2] and in assay [3] was “inactive” in each case.

As for `CC(=O)OC1[C@H]2[C@@H](C[C@@H](C)[C@@H]3C=CC(=O)[C@@]13C)OC(=O)[C@@H]2C` (some centres undefined), the Potency in assay [1] is 21.3 µM (active). In addition, the Potency result in assay [2] and in assay [3] was “inactive” throughout.

As for `CC(C)=CCC/C(C)=C/CC/C(C)=C/CC[C@]1(C)CCc2cc(O)cc(C)c2O1`, in assay [1], the activation is -3.05%. Besides, the Potency result in assay [2] and in assay [3] was “inactive” throughout.

In the case of `Cc1cc(OCCCS(C)(=O)=O)cc(C)c1-c1cccc(COc2ccc(C3=CC(=O)NS3=O)cc2)c1` (centres undefined), the activation in assay [1] is -18.3%. In addition, the Potency entry in assay [2] and in assay [3] was “inactive” throughout.
